# Experimental data published in PubChem BioAssay AID1863 (Southern Research Specialized Biocontainment Screening …, 2009).
# Values joined by “and” are separate entries in the source; they are usually repeats but may differ in a detail not shown here. Identical values can stand only once. Out of some 300,000 compounds screened, about 480 (0.16%) were called active. These entries were drawn from the full list. Entries with a potency or affinity are not part of this list. A number with no mark means an inactive call.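 The calls were made as follows: active = inhibition over 29.93%, a cutoff 3 SD above the screen mean, later confirmed by dose response; inconclusive = inhibition over 29.93% but no dose response follow-up; inactive = inhibition at most 29.93% or unconfirmed.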
# Assay: PhoP-dependent GFP reporter repression – Salmonella Typhimurium, primary screen (AID 1863);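 also: 0% = low Mg2+ inducing control and 100% = high Mg2+ repressing control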
# Conditions: S. Typhimurium PhoP-regulated promoter GFP reporter, 4 h; at 50 µM; hits give high values
row,SMILES,inhibition
1,CCCc1cc(=O)[nH]c(SCC(=O)Nc2ccc(Br)cc2)n1,-7.86%
2,CC1CCN(S(=O)(=O)c2ccc3c(c2)c(=O)c(C(=O)NCc2ccccc2Cl)cn3C)CC1,5.92%
3,Cc1cccc(/C=C/C(=O)c2cc(Br)ccc(=O)c2O)c1,23.4%
4,Cc1ccc(/C=C/C(=O)c2ccccc(=O)c2O)c(C)c1,7.66%
5,O=C(/C=C/c1ccccc1Cl)c1ccc[nH]1,11.1%
6,O=C(/C=C/c1ccc(O)c(O)c1)c1ccccc1O,-12%
7,Cc1ccc2occ(/C=C/C(=O)c3ccccc3O)c(=O)c2c1,1.62%
8,O=C(/C=C/c1ccccc1Cl)c1ccc(O)cc1,2.4%
9,C=CCNC(=O)CSc1nnc(-c2ccccn2)n1Cc1ccccc1,7.3%
10,CCOC(=O)c1ccc(NC(=O)c2ccccc2N(C)S(=O)(=O)c2ccccc2)cc1,1.33%
11,Cc1ncc(CSCC(=O)Nc2cc(C(F)(F)F)ccc2Cl)c(CO)c1O,3.52%
12,C=C1CCC(OC(C)=O)C2(C)CCC3C(C)C(=O)OC3C12O (stereo not drawn),5.69%
13,COc1ccc(CN(CCN(C)C)c2ccccn2)cc1,5.26% and 0.005%
14,CC[N+](C)(C)CCN(Cc1ccc(Cl)cc1)c1ccccn1,1.17%
15,Cc1cccc(CCNC(=O)CN(C)S(=O)(=O)c2ccc3c(c2)c(=O)n(C)c(=O)n3C)c1,10.3%
16,Cc1ccc(N2C(=O)N(Cc3ccccc3C)c3ccccc3S2(=O)=O)cc1,3.76%
17,Cc1ccccc1N=Nc1ccc(O)c2ncccc12,-2.25%
18,Cc1ccc(N=Nc2ccc(O)c3ncccc23)cc1,0.67%
19,O=C(N/N=C/c1ccc(O)c2ncccc12)c1cccc(Br)c1,-1.53%
20,Oc1ccc(F)c2cccnc12,-2.12%
21,CN(c1ccc(C(=O)Nc2ccccc2C(=O)N2CCCC2)cc1)S(C)(=O)=O,1.89%
22,CCn1c(C(=O)O)c(CC(=O)Nc2ccccc2OC)c2ccccc21,-3.77%

row,SMILES,inhibition
1,CCC/C=C1/CCCOC(C(=O)NCc2ccccn2)(C(F)(F)F)C1 (stereo not drawn),4.57%
2,COC(=O)c1ccccc1NC(=O)Nc1ncccc1C,8.31%
3,C=CCn1c(-c2sc3nc(C)cc(C)c3c2N)n[nH]c1=S,1.92%
4,CN(Cc1ccccc1)S(=O)(=O)c1ccc(Cl)c(C(=O)NCCc2ccccn2)c1,-2.89%
5,Cc1ccc(S(=O)(=O)NC(=O)NCc2ccc(F)cc2)cc1,-2.51%
6,COc1ccc(-c2nnc(SCC(=O)NC(=O)NCc3ccccc3)o2)cc1,2.48%
7,CCCc1cc(=O)oc2cc(C)cc(OCC(=O)NCCCN3CCCC3=O)c12,-4.85%
8,Cn1nnnc1SCc1nc2ccccc2s1,-6.44%
9,COc1c(C(=O)Nc2ccc(CN3CCOCC3)cc2)cc2ccccc2c1Br,2.69%
10,C[C@H]1[C@H](NC(=O)C(=NOC(C)(C)C(=O)O)c2csc(N)n2)C(=O)N1S(=O)(=O)O,-6.02%
11,CN(C)CCn1nnnc1SCC1=C(C(=O)O)N2C(=O)[C@@H](NC(=O)Cc3csc(N)n3)[C@H]2SC1,2.16%
12,C=CC1=C(C(=O)O)N2C(=O)C(NC(=O)Cc3ccccc3)C2SC1 (stereo not drawn),-2.7%
13,CC1=C(C(=O)O)N2C(=O)C(NC(=O)c3ccn(C)n3)C2SC1 (stereo not drawn),5.21%
14,COC(c1ccccc1)(c1ccccc1)C(Oc1nccc(C)n1)C(=O)O (stereo not drawn),-3.3%
15,COc1cccc(C(=O)Nc2cnc(NC(=O)c3ccco3)cc2C)c1,12.2%
16,C=CCN=C(NC#N)SCC(=O)c1cccc(OC)c1,-4.71%
17,O=C(NCCCn1ccnc1)/C(=C\c1ccc(Br)cc1)NC(=O)c1ccccc1F,-5.42%
18,COc1cc(O)c(C(CC(=O)N2CCOCC2)c2cc(OC)c(OC)c(OC)c2)c(OC)c1 (stereo not drawn),-0.44%
19,CO[C@H]1C=CO[C@@]2(C)Oc3c(C)c(O)c4c(O)c(c(C=NN5CCN(C6CCCC6)CC5)c(O)c4c3C2=O)NC(=O)C(C)=CC=C[C@H](C)[C@H](O)[C@@H](C)[C@@H](O)[C@@H](C)[C@H](OC(C)=O)[C@@H]1C,-1.76%
20,CO[C@H]1C=CO[C@@]2(C)Oc3c(C)c(O)c4c(O)c(c5c(c4c3C2=O)NC2(CCN(CC(C)C)CC2)N=5)=NC(=O)C(C)=CC=C[C@H](C)[C@H](O)[C@@H](C)[C@@H](O)[C@@H](C)[C@H](OC(C)=O)[C@@H]1C,-10.1%
21,COc1ccccc1CNC(=O)C(=O)NCC1OCCN1C(=O)c1cccs1 (stereo not drawn),-7.58%
22,CCOc1ncccc1C(=O)NCCCSc1ccccc1,4.02%

row,SMILES,inhibition
1,COc1ccc(Cl)cc1/C=C(\C#N)C(N)=O,-5.64%
2,Cc1ccnc(SCCn2c(N3CCCCC3)nc3c2c(=O)[nH]c(=O)n3C)n1,2.87%
3,CC(=O)Nc1ccc(S(=O)(=O)NCc2cc(=O)n(C)c(=O)n2C)cc1,1.8%
4,CCOc1cc(C2/C(=C(/O)c3ccc(OC(C)C)cc3)C(=O)C(=O)N2CCCOC)ccc1O (stereo not drawn),-4.64%
5,CCc1cc2c3c(c1)/C(=C1/SC(N)=NC1=O)C(=O)N3C(C)(C)C=C2C,2.08%
6,Cc1cc(C)cc(CN2C(=O)NC3(CCCCCC3)C2=O)c1,-9.68%
7,Oc1ccccc1CNCc1ccccc1,4.46%
8,CC(NCc1ccccc1O)c1ccccc1 (stereo not drawn),-3.45%
9,CN(C)S(=O)(=O)c1cccc(NC(=O)c2ccc(S(=O)(=O)N3CCCC3)cc2)c1,-7.11%
10,CC(C)OCCCNc1nc2c(-c3ccccc3)nnn2c2ccccc12,-3.07%
11,COc1cc(NC(=O)Cn2cnc(S(=O)(=O)N3CCC(C)CC3)c2)cc(OC)c1OC,-7.04%
12,CC[C@H]1OC(=O)[C@H](C)[C@@H](O[C@H]2C[C@@](C)(OC)[C@@H](O)[C@H](C)O2)[C@H](C)[C@@H](O[C@@H]2O[C@H](C)C[C@H](N(C)C)[C@H]2O)[C@](C)(O)C[C@@H](C)C(=NOCOCCOC)[C@H](C)[C@@H](O)[C@]1(C)O,2.91%
13,CC[C@H]1OC(=O)[C@H](C)[C@@H](O[C@H]2C[C@@](C)(OC)[C@@H](O)[C@H](C)O2)[C@H](C)[C@@H](O[C@@H]2O[C@H](C)C[C@H](N(C)C)[C@H]2O)[C@](C)(O)C[C@@H](C)C(=O)[C@H](C)[C@@H](O)[C@]1(C)O,6.93%
14,CCOC(=O)N/N=C\c1cccc(OC)c1OC/C=C/c1ccccc1,1.25%
15,COc1ccccc1CN1C[C@@H]2C[C@@H](c3[nH]c4c(C)cccc4c3C)N3CCC[C@@]23C1=O,-4.79%
16,CCOc1cccc(C(=O)NNC(=O)CCC(=O)O)c1,4.57%
17,NC(=O)c1ccccc1OCC(=O)N1CCCc2ccccc21,-3.13%
18,Clc1ccc2nc(C3CCN(Cc4ccccc4)CC3)[nH]c2c1,18.6%
19,Cc1ccc(CN2CCC(c3nc4ccc(Cl)cc4[nH]3)CC2)cc1,22.6%
20,COc1ccc(Oc2ncnc3sccc23)cc1,9.87%
21,Cc1cc(=O)oc2cc(OCC3CC(c4ccc(Br)cc4)=NO3)ccc12 (stereo not drawn),-2.2%
22,Cc1ccc(Cl)cc1NC(=O)C1C2CCC(O2)C1C(=O)O (stereo not drawn),-0.09%

row,SMILES,inhibition
1,FC(F)(F)c1ccc(N/N=C/c2cccnc2)nc1,-0.8%
2,Fc1cccc(/C=N/Nc2ccccn2)c1,10.3%
3,CCOc1cc(C2C(C(=O)c3ccccc3)=C(C(=O)OC)Nc3nnnn32)ccc1O (stereo not drawn),-7.95%
4,CCOc1ccc(NC(=O)Cn2c(=O)oc3cc(Cl)ccc32)cc1,-5.34%
5,O[C@@H](c1cc(C(F)(F)F)nc2c(C(F)(F)F)cccc12)[C@H]1CCCCN1,9.26%
6,OC(c1cc(C(F)(F)F)nc2c(C(F)(F)F)cccc12)C1CCCCN1 (stereo not drawn),-7.43%
7,CC(O)(c1ccccc1)C(c1ccccc1)C1CCCCN1 (stereo not drawn),5.86%
8,FC(F)(F)c1cc(-c2ccccc2)nc(NC2CCCC2)n1,2.27%
9,Cc1ccccc1CN1[C@@H]2c3ccccc3C[C@@H]2OCCS1(=O)=O,5.91%
10,Nn1c(SCC(=O)Nc2ccc3c(c2)OCO3)nncc1=O,-10%
11,Cc1cccnc1NC(=O)c1ccc2c(c1)OCO2,5.72%
12,CN(Cc1cc([N+](=O)[O-])c2cccnc2c1O)C1CCCCC1,24.8%
13,O=[N+]([O-])c1ccc(Cl)c2cccnc12,2.44%
14,O=[N+]([O-])c1ccc(O)c2ncccc12,-0.36%
15,O=[N+]([O-])c1cc([N+](=O)[O-])c2cccnc2c1Oc1ccccc1O,11.2%
16,O=[N+]([O-])c1cccc2c(Cl)ccnc12,-15%
17,O=[N+]([O-])c1ccc(O)c2cccnc12,4.87%
18,Nc1nonc1C(=O)NCCNC(=O)c1cccs1,17.7%
19,O=C(O)C1CCN(C(=O)COc2ccc3c4c(c(=O)oc3c2)CCCC4)CC1,4.17%
20,COc1ccc(N2CCN(c3oc(-c4ccco4)nc3C#N)CC2)cc1,26.4%
21,COc1cc(S(=O)(=O)n2ccnc2)ccc1Br,-8.94%
22,O=C(NCC1CCCO1)C(C(=O)c1ccc(F)cc1)n1ccccc1=O (stereo not drawn),2.45%
